The results in this text go back to PubChem BioAssay AID488969 (Vanderbilt High Throughput Screening Facility, 2010).

The full ranking holds about 110,000 compounds; the median of “z-score” is about -0.1, and the highest 2% start at about 2. For the sample, the highest values were picked, then their nearest neighbours and some compounds at random. Calls of active or inactive are those of the source.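 How the source made its calls: active means z-score in the third read window above 3 or below -3; inactive means the rest.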

This experiment deals with Metabotropic glutamate receptor 8 (Rattus norvegicus) (UniProt P70579). Kind of experiment: mGluR8 Gi/Go-coupled signaling modulation – cell-based, rat, thallium flux, HTS, primary screen (AID 488969). The conditions noted are these: HEK293 rat mGluR8, GIRK (G protein-gated inwardly rectifying potassium channel) thallium flux, FluoZin2; at 10 µM; stronger effect = higher value; submaximal glutamate (EC20) added with thallium.
Metabotropic glutamate receptor 8 (Rattus norvegicus), sequence (P70579 whole entry, looked up): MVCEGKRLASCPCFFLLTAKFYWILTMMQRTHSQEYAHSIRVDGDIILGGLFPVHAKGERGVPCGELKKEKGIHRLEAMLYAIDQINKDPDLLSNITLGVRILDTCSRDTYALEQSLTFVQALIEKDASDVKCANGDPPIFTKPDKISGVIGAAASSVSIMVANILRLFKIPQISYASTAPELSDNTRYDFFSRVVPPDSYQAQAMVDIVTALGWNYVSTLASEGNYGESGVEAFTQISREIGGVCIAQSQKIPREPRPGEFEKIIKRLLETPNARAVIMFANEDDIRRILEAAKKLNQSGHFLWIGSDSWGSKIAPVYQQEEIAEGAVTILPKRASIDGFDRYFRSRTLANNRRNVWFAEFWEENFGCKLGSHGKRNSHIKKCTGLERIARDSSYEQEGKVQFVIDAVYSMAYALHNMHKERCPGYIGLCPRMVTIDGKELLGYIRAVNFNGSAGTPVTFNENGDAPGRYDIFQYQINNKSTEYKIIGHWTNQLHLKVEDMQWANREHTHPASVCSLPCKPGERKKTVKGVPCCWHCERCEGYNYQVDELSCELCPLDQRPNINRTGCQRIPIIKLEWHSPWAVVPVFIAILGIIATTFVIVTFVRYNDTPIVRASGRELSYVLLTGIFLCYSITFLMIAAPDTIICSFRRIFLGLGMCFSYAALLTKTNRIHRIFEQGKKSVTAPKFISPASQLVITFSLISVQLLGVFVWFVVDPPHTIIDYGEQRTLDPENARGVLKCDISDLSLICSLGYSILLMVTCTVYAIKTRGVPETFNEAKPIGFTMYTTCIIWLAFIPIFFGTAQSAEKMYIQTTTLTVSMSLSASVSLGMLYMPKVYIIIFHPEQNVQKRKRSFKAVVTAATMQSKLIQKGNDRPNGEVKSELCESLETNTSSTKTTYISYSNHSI
The molecule `Cc1ccc(Cn2c(SCC(=O)NCC3CCCO3)nc3c(sc4ccccc43)c2=O)cc1` (stereo unspecified) yielded a z-score of 2.06.

For `S=C(NCCc1ccccc1)N/N=C/c1cccc(Cl)c1Cl`, the z-score came to 2.63.

`Cc1cc([N+](=O)[O-])cc(C)c1OCC(=O)N/N=C/c1ccc(OC(=O)c2ccccc2)cc1` gave a z-score of -0.0495.

With `CCCC(=O)Nc1nc2ccc3nc(C)sc3c2s1`, the z-score was found to be -0.507.

For the molecule `Nc1nonc1C(=O)NCCNCc1cc(Br)ccc1OCc1ccccc1F`, the z-score was 4.61 (active).

`NC(=O)Nc1cccc2ccccc12`: the z-score was 4.53 (active).

In the case of `O=C(CCCCl)NC(=S)Nc1cc(C(F)(F)F)ccc1N1CCOCC1`, the z-score is 0.012.

`Cc1cc(C)n(CC(O)CN(c2ccccc2)S(=O)(=O)c2ccccc2)n1` (stereo unspecified) displayed a z-score of -0.261.

On to `Cc1ccc(C(=O)NC(=S)NCC(=O)c2ccccc2)cc1`, for which the z-score is -0.021.

On to `Cc1ccc(C(=O)Oc2coc(CSc3nnc(NC(=O)C4CC4)s3)cc2=O)cc1C`, for which the z-score was 0.84.

`CCOC(=O)c1ccc(Nc2ncnc3ccc(C)cc23)cc1` showed a z-score of -0.372.

Regarding `O=C(Nc1nnc(-c2ccc3c(c2)OCCO3)o1)c1ccc(Cc2ccccc2)cc1`, the z-score worked out at -0.048.

In the case of `CCOc1ccc2c(c1)c(N=NC(=N)N)c(O)n2C`, the z-score was -0.224.

Regarding `O=C(C1CCCN1S(=O)(=O)c1cccc2cccnc12)N1CCc2ccccc2C1` (stereo unspecified), the z-score is -0.115.

`CC(=O)Nc1cccc2c1C(=O)N(c1cccc(C)c1)C2=O`: the z-score was 3.13 (active).

Take `CCOC(=O)c1c(-c2ccc(OC)cc2)csc1/N=C/N(C)C`: the z-score was -0.193.

As to `CN=c1scc(C)n1/N=C/c1ccc(O)cc1O`, the z-score is 0.0453.

`Cc1nn2c(CN(C(=O)COc3ccccc3)c3ccccc3)nnc2c2ccccc12` displayed a z-score of -0.835.

`O=C(Nn1cnnc1)c1ccccc1CCc1ccccc1` yielded a z-score of 0.0675.

In the case of `CCSc1nnc(NC(=O)NC(CC)(C(F)(F)F)C(F)(F)F)s1`, the z-score was 3.86 (active).

In turn, `CCOC(=O)c1ccc(NC(=S)N2CCN(Cc3ccccc3)CC2)cc1` came in with a z-score of -0.2.

For `Cc1sc(NC(=O)c2ccco2)c(C(=O)c2ccc(Cl)cc2)c1C`, the z-score is -0.135.

In turn, `CN1CC(=O)N(CC(=O)NCc2ccc3c(c2)OCO3)C1=O` gave a z-score of -0.14.

In the case of `Cc1csc(NC(=O)CSc2nnc(-c3cc(C)on3)o2)n1`, the z-score was 0.301.

For the molecule `O=S(=O)(Nc1ccc(N2CCOCC2)cc1)c1ccc(Cl)s1`, the z-score was determined as -0.104.

Turning to `Cn1c(CCN2CCN(c3ccc(F)cc3)CC2)nc2cc(NC(=O)c3ccco3)ccc21`, the z-score came out at -2.09.

As to `COc1ccc(OCC(=O)N/N=C/c2ccsc2)cc1`, the z-score amounted to 0.604.

Consider `CNC(=S)N/N=C/c1ccccc1Cl`, for which the z-score was found to be 1.82.

In turn, `COc1cccc(-c2nnc(NC(=O)C3CCCCC3)o2)c1` had a z-score of -0.375.

The molecule `O=C(CN1CCN(Cc2ccccc2)CC1)N=Nc1c(O)[nH]c2ccccc12` yielded a z-score of -0.328.

With `O=C(c1ccccc1CCc1ccccc1)N1CCN(c2ccccn2)CC1`, the z-score came out at 2.38.

`COc1ccc(CCN2C(=O)CCC2(C)C(=O)NCc2cccnc2)cc1OC` (stereo unspecified) displayed a z-score of -0.282.

`CC(=O)c1c(C)[nH]c(C(=O)N2CCN(C(=O)c3ccco3)CC2)c1C` returned a z-score of -0.564.

On to `COc1cccc(-c2nnc(NC(=O)c3ccc(S(=O)(=O)N(CC(C)C)CC(C)C)cc3)o2)c1`, for which the z-score stood at -0.14.

On to `COC(=O)C1CCN(C(=O)COc2cc3sc(C)nc3c3sccc23)CC1`, for which the z-score worked out at -1.34.

For the molecule `COc1ccc(CN2C(=O)c3ccccc3C(/C=N\OCc3ccc(C)cc3)C2=O)cc1` (stereo unspecified), the z-score was 2.42.

Regarding `Cc1cc(C)nc(-n2nc(C)cc2NC(=O)CNC(C)c2ccccc2)n1` (stereo unspecified), the z-score is 0.124.

As to `O=C(Nn1cnnc1)c1cc2cc(Br)ccc2oc1=O`, the z-score was 4.37 (active).

The molecule `CC(C)(C)c1ccc(-c2conc2N)cc1` returned a z-score of 2.09.

`O=C(Cc1ccccc1)NC(NNc1ccccc1)(C(F)(F)F)C(F)(F)F` registered a z-score of -0.447.

Molecule `O=C(c1ccco1)N1CCN(Cc2nc3ccccc3c(=O)n2-c2ccc(F)cc2)CC1` returned a z-score of 0.209.

`Cc1c(NC(=O)CSc2ccc(Cl)cc2)cccc1-c1nc2ncccc2o1` displayed a z-score of -0.212.

Turning to `COCCNC(=O)Nc1ccc2nc(-c3cccs3)c(-c3cccs3)nc2c1`, the z-score came to -0.235.

Regarding `CCOC(=O)N1CCN(C(=O)CSc2ncccn2)CC1`, the z-score is 0.107.

`CCCCOC(=O)c1ccc(NC(=O)c2cnccn2)cc1` came in with a z-score of 0.00424.

`O=C1c2ccccc2C(O)N1c1ccc(Cl)cc1` (stereo unspecified) showed a z-score of -0.698.

In turn, `CCC(CC)C(=O)Nc1cc(OC)c(OC)cc1C(=O)O` showed a z-score of -0.741.

Take `Cc1cc(C)c(C)c(OCCCn2ccnc2)c1`: the z-score was -0.369.

`CC1CCN(c2cc(N)c(Cl)cc2[N+](=O)[O-])CC1`: the z-score was found to be -0.475.

The molecule `O=C(CCSCc1ccc(Cl)cc1)NCCc1ccccc1` had a z-score of -0.0466.

`CC(=O)Nc1ccc(NC(=O)CSc2nccn2Cc2ccccc2)cc1` came in with a z-score of 2.89.

In turn, `COc1ccc(CCNC2=NCC(C)S2)cc1` (stereo unspecified) yielded a z-score of 0.0523.

As to `CCC1(CC)C(=O)N(C)C(=O)NC1=NCc1ccccc1`, the z-score is 0.146.

In the case of `CC(C)(C)C1CCc2c(C(=O)N/N=C/c3cccs3)csc2C1` (stereo unspecified), the z-score is 3.34 (active).

The molecule `CNc1ccc(Br)cc(C(=O)/C=C/c2cccc(OC)c2)c1=O` returned a z-score of -0.351.

`Cc1nnc2c3ccccc3c(-c3cccc4ccccc34)nn12`: the z-score is -1.04.
